Measured values published in PubChem BioAssay (Tox21).
Results filed as inconclusive are left out. The source made the active and inactive calls. Unless noted, calls follow the shape of the dose curve; as a rule, active = well fitted curve in the direction sought with a large enough effect in the repeat runs; inconclusive = weak or mixed curves; inactive = no such curve, though single readings can be large; an effect the other way counts as inactive or inconclusive.

How the values were obtained:
[1] = qHTS assay for small molecule disruptors of the mitochondrial membrane potential - cell viability (AID 720634; calls by dose curve;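 also: human HepG2 liver cancer cells; series mostly up to about 83 µM; nearly all actives have a fitted effect of over 20% in size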)
Outline: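 Same-well counter-screen: following the MMP dye addition, CellTiter-Glo was added to 1 hr compound-treated HepG2 cells and luminescence read after 30 min at room temperature.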

[2] = qHTS assay for small molecule disruptors of the mitochondrial membrane potential (AID 720635); also: potency is read from the fitted curve at half-maximal effect
Outline: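 HepG2 cells exposed to compound 1 hr at 37C, then Mito-MPS dye 30 min. Ratio read of aggregate (540/590 nm) versus monomer (490/535 nm) fluorescence.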

[3] = qHTS assay to test for compound auto fluorescence at 460 nm (blue) in HEK293 cells (AID 720678)
Outline: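 After cell attachment (4-5 hr, 37C), compounds were pinned onto HEK293 monolayers in 10% dialyzed FBS medium. The blue channel (405/460 nm) was read following overnight culture. Equivalency was calculated against triamterene.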

[4] = qHTS assay to test for compound auto fluorescence at 590 nm (red) in HEK293 cell free culture (AID 720683)
Outline: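 Cell-free wells of DMEM with 10% FBS received compound, and intrinsic fluorescence was read at excitation/emission 540/590 nm. Values expressed as equivalence to Rose Bengal sodium.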

[5] = qHTS assay to identify small molecule antagonists of the glucocorticoid receptor (GR) signaling pathway - cell viability counter screen (AID 720693); also: nearly all actives have a fitted effect of over 55% in size
[6] = qHTS assay to identify small molecule antagonists of the androgen receptor (AR) signaling pathway - cell viability counter screen (AID 743033; also: nearly all actives have a fitted effect of over 45% in size)
[7] = qHTS assay to identify small molecule antagonists of the androgen receptor (AR) signaling pathway using the MDA cell line - cell viability counter screen (AID 743041; also: nearly all actives have a fitted effect of over 45% in size)
Outline: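 Cytotoxicity counter screen: MDA-kb2 AR-luc cells, compound + R1881, 16 h, 37C, 0% CO2; CellTiter-Fluor added at 15.5 h, fluorescence read after 30 min.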

[8] = molecular target: Estrogen receptor (Homo sapiens) (UniProt P03372); assay: qHTS assay to identify small molecule antagonists of the estrogen receptor alpha (ER-alpha) signaling pathway (AID 743069; active = well fitted curve in the direction sought with a large enough effect in the signal ratio in the repeat runs, not every such curve was filed as active; the % refers to the signal ratio)
Chain of Estrogen receptor (Homo sapiens) (P03372 whole entry, looked up): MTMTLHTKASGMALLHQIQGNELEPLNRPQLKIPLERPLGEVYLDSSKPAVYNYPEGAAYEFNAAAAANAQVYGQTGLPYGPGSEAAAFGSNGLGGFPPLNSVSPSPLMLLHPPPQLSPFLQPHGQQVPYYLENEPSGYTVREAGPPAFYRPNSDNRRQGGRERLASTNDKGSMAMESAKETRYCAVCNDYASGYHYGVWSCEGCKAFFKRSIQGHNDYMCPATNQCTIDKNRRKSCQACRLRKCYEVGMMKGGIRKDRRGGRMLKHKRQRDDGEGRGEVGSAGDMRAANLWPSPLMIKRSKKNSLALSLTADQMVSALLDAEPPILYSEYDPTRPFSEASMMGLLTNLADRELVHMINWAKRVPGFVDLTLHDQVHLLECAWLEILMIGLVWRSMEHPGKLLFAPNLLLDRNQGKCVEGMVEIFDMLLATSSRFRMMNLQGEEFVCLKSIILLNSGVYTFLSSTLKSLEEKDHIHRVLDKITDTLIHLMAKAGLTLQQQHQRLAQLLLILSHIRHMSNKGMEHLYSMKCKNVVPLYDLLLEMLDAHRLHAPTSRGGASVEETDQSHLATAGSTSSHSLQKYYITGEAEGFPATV
Outline: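 Beta-lactamase FRET fluorescence is read after 2 hr at room temperature with LiveBLAzer B/G substrate. Before that, ER-alpha-bla HEK293 cells sit 4 hr after plating, then receive compound plus 17beta-estradiol and incubate 18 hr at 37C.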

[9] = molecular target: Estrogen receptor (Homo sapiens) (UniProt P03372); assay: qHTS assay to identify small molecule agonists of the estrogen receptor alpha (ER-alpha) signaling pathway (AID 743075; calls by dose curve;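 also: HEK293 GripTite cells with ER-alpha and UAS-driven beta-lactamase reporter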)
[10] = molecular target: Estrogen receptor (Homo sapiens) (UniProt P03372); assay: qHTS assay to identify small molecule agonists of the estrogen receptor alpha (ER-alpha) signaling pathway using the BG1 cell line (AID 743079); also: nearly all actives have a fitted effect of over 20% in size
[11] = qHTS assay to identify small molecule antagonists of the estrogen receptor alpha (ER-alpha) signaling pathway using the BG1 cell line (AID 743080; calls by dose curve;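 also: BG1 cells stimulated with 17beta-estradiol alongside compound; series mostly up to about 70 µM; nearly all actives have a fitted effect of over 25% in size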)
Outline: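 Seeding, 24 h rest, compound transfer from DMSO, 17beta-estradiol addition, 21.5 h incubation, CellTiter-Fluor (30 min, 37 C), then ONE-Glo (30 min, room temperature): this sequence was run on BG1-Luc-4E2 reporter cells.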

[12] = qHTS assay to identify small molecule antagonists of the estrogen receptor alpha (ER-alpha) signaling pathway using the BG1 cell line - cell viability counter screen (AID 743081);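 also: compound given together with 17beta-estradiol as the ER stimulus; series mostly up to about 70 µM; nearly all actives have a fitted effect of over 45% in size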
[13] = molecular target: Peroxisome proliferator-activated receptor gamma (Homo sapiens) (UniProt P37231); assay: qHTS assay to identify small molecule agonists of the peroxisome proliferator-activated receptor gamma (PPARg) signaling pathway (AID 743094; active = well fitted activation curve with a large enough effect in the signal ratio in the repeat runs, not every such curve was filed as active; the % refers to the signal ratio)
Chain of Peroxisome proliferator-activated receptor gamma (Homo sapiens) (P37231 whole entry, looked up): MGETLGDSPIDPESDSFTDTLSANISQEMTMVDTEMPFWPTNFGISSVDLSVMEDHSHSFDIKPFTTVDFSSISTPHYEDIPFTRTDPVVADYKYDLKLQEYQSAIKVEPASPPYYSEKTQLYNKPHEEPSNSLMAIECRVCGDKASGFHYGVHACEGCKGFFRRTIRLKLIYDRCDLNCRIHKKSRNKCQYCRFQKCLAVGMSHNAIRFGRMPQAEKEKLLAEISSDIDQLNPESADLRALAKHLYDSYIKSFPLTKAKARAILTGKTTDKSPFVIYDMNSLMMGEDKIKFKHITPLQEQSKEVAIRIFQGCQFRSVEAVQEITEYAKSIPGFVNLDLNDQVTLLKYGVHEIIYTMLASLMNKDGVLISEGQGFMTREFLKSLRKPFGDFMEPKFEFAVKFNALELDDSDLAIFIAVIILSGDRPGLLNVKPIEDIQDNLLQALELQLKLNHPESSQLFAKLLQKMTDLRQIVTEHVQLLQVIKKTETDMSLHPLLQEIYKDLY
Outline: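 Cell-based bla reporter, HEK293H background, PPARg-driven UAS. Pre-incubation 5 h, 37C, 5% CO2. Compound 17 h, 37C. Substrate 1 h RT; fluorescence.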

[14] = qHTS assay to identify small molecule phospholipidosis (PLD) inducers (AID 1259344; active = well fitted curve in the direction sought with a large enough effect; an effect the other way counts as inactive or inconclusive)
Outline: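 Read-out is LipidTOX Red fluorescence (ex 595/em 615) imaged in HepG2 cells after 24 h compound exposure at 37 C, with Hoechst nuclear counterstain (ex 352/em 461) allowing per-cell normalisation.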

[15] = qHTS assay for small molecule agonists of the p53 signaling pathway (AID 651631; calls by dose curve; also: nearly all actives have a fitted effect of over 15% in size)
Outline: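 Agonist mode screen using a stably integrated beta-lactamase gene under p53 response elements in HCT-116 cells. Compound exposure lasts 16 h at 37 °C; fluorescence intensity is measured following 2 h FRET substrate loading.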

[16] = qHTS assay to test for compound auto fluorescence at 590 nm (red) in HepG2 cells (AID 720674)
Outline: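 Fluorescence at 590 nm emission following 540 nm excitation was recorded from HepG2 wells one hour after compound transfer, with DMSO-only wells as vehicle and Rose Bengal sodium equivalency as the scale.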

[17] = qHTS assay for identifying genotoxic compounds that show differential cytotoxicity against isogenic chicken DT40 cell lines with known DNA damage response pathways - wild type cell line (AID 743012); also: nearly all actives have a fitted effect of over 60% in size; also: potency is read from the fitted curve at half-maximal effect
Outline: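 300 wt DT40 cells/well; cpd (DMSO) pintool-transferred after ~0.5 h at 37 C/5% CO2; 40 h incubation; CellTiter-Glo added, 30 min RT; luminescence read.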

[18] = qHTS assay for identifying genotoxic compounds that show differential cytotoxicity against isogenic chicken DT40 cell lines with known DNA damage response pathways - Rev3 mutant cell line (AID 743014); also: nearly all actives have a fitted effect of over 55% in size; also: potency is read from the fitted curve at half-maximal effect
[19] = qHTS assay for small molecule agonists of the p53 signaling pathway - cell viability (AID 651633; calls by dose curve;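 also: p53RE-bla HCT reporter cells with a stable beta-lactamase p53 reporter; series mostly up to about 83 µM; nearly all actives have a fitted effect of over 30% in size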)
Outline: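 p53RE-bla cells were treated with compound for 16 hours at 37 C. Cytotoxicity was then measured as CellTiter-Glo luminescence after 30 min at room temperature.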

[20] = molecular target: Glucocorticoid receptor (Homo sapiens) (UniProt P04150); assay: qHTS assay to identify small molecule agonists of the glucocorticoid receptor (GR) signaling pathway (AID 720691; active = well fitted activation curve with a large enough effect in the signal ratio in the repeat runs, not every such curve was filed as active; the % refers to the signal ratio)
Chain of Glucocorticoid receptor (Homo sapiens) (P04150 whole entry, looked up): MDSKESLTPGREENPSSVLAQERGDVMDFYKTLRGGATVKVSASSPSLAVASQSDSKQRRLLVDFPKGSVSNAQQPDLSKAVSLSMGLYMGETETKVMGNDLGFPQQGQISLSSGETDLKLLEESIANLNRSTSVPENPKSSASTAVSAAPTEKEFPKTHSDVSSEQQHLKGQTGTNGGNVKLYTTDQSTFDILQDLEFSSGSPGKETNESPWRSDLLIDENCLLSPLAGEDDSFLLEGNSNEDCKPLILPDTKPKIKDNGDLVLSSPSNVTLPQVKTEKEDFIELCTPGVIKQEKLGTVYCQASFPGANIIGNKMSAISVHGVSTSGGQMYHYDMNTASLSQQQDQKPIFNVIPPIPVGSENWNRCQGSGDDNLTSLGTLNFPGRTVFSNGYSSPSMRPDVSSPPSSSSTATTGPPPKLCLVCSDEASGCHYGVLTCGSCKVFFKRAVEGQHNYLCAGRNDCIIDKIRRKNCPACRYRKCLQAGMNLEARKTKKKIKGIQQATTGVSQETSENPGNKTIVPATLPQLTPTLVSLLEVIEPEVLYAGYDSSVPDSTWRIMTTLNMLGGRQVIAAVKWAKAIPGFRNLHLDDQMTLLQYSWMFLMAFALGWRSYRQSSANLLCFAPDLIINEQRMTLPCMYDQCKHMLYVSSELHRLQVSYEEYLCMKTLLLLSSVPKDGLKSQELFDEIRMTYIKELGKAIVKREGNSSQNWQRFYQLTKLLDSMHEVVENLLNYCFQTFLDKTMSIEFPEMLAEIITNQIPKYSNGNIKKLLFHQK
Outline: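 A HeLa cervical cancer line expressing GR and a glucocorticoid response element-driven beta-lactamase gene is treated with compounds for 18 h; LiveBLAzer B/G FRET substrate is then applied and fluorescence read.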

Measured: Potency

O=C(NC(=O)c1c(F)cccc1F)Nc1ccc(Cl)c(Oc2ncc(C(F)(F)F)cc2Cl)c1
active: [2] 2.98 µM
not listed: [15] | [16] | [17] | [18] | [19] | [20]
inactive: all other assays above

C[C@@H](Cc1ccccc1)NCCC(c1ccccc1)c1ccccc1
active: [17] 3.59 µM | [18] 5.07 µM
inactive: [15] | [16] | [4] | [6] | [8] | [9] | [10] | [11] | [14]

CCC/C=C/C=C/C(=O)O[C@H]1/C(=C/C(=O)OC)C[C@H]2C[C@H]([C@@H](C)O)OC(=O)C[C@H](O)C[C@@H]3C[C@H](OC(C)=O)C(C)(C)[C@](O)(C[C@@H]4C/C(=C/C(=O)OC)C[C@H](/C=C/C(C)(C)[C@]1(O)O2)O4)O3
active: [2] 0.0038 µM | [17] 0.0038 µM | [18] 0.0038 µM
not listed: [4] | [9] | [10] | [15] | [20]
inactive: all other assays above

Cc1cc(C)cc(C(=O)OC2C[C@H]3CC[C@@H](C2)N3C)c1 (some centres undefined)
active: [17] 2.98 µM | [18] 1.88 µM
not listed: [2] | [5] | [13] | [15] | [16]
inactive: all other assays above

O=C1Nc2ccc(Cl)cc2C(c2ccccc2Cl)=NC1O (centres undefined)
not listed: [3] | [4] | [13] | [16] | [17] | [19]
inactive: all other assays above

CN1C(=O)CC(=O)N(c2ccccc2)c2cc(Cl)ccc21
not listed: [3] | [6] | [13] | [18] | [19]
inactive: all other assays above

CN(C)CCCCCCN(C)C (tested in a mixture with another compound)
inactive: [19] | [2] | [16] | [20] | [5] | [17] | [18] | [6] | [7] | [12] | [14]

CN[C@@H](C)Cc1ccccc1
not listed: [8] | [9] | [10] | [11] | [13] | [20]
inactive: all other assays above
